Drawing on the supplement of paper PMC4206467, this text covers ATP content for 37 compounds.

The assay deals with Perkinsus marinus PRA240. Kind of assay: ATP content (proliferation) relative to DMSO control; higher = more parasite growth (less inhibition). Conditions: 20 µM; 4 days. The protocol: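 Perkinsus marinus PRA240 trophozoites (2-5x10^6 cells/ml, 100 µl, 96-well) were exposed once to MMV Malaria Box compounds at 20 µM (0.1% DMSO) in triplicate. ATP content (ATPlite bioluminescence) was read at day 4 post-exposure and normalised to DMSO + cells control wells (100% activity). Compounds were identified by joining plate and well to the Malaria Box list.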
`COc1cccc(Nc2nc(NCCO)c3ccccc3n2)c1` showed an ATP content of 77.5%.
To `CCCCC(O)(c1ccc(Cl)cc1)C(CN1CCOCC1)c1ccc(Cl)cc1` (configuration not stated) belongs 131%.
As for `O=C(Nc1ccc(Cl)cc1)N1CCN(c2ccc3nncn3n2)CC1`, the figure is 124%; as for `Cc1cc(=O)oc2c1ccc1oc(C(=O)c3ccccc3)c(C)c12`, 154%; as for `CCCCOc1ccc(C(=O)Nc2cc(C)on2)cc1`, 61.2%.
Compound `c1ccc2c(NCCc3c[nH]c4ccccc34)c3ccccc3nc2c1` displayed an ATP content of 179%.
Turning to `c1ccc(-c2ccc(-c3nc4ccccc4[nH]3)cc2)cc1`, the ATP content came out at 16.5%.
As for `OCCNc1nc(Nc2ccc(Cl)c(Cl)c2)nc2ccccc12`, the figure is 28.8%; as for `COc1ccc2c(c1OC)C(=O)N1c3ccccc3N=C(c3ccc(C)cc3)CC21` (configuration not stated), 155%.
As for `COc1ccc(C=C2SC(Nc3ccccc3)=NC2=O)cc1`, the figure is 61.4%.
With `CC(C)CCNCC(O)Cn1c2ccccc2c2ccccc21` (configuration not stated), the ATP content is 140%.
To `CCOc1ccc(-c2nc(NC(=O)c3cccc(S(C)(=O)=O)c3)sc2C)cc1` belongs 79.8%; to `CCOc1cccc2sc(N(Cc3cccnc3)C(=O)C3CCCCC3)nc12`, 79.5%; to `COc1cc(C(=O)ON=C(N)Cc2cccc3ccccc23)cc(OC)c1OC`, 87.4%.
To `COc1ccc(CCN2C(=O)c3[nH]nc(-c4cc(Cl)c(C)cc4O)c3C2c2ccccc2F)cc1` (configuration not stated) belongs 91.4%; to `CC(C)c1ccc(CNCC(O)c2ccccc2)cc1` (configuration not stated), 117%; to `COc1ccccc1CNC(=O)C1c2ccccc2C(=O)N(CC(C)C)C1c1cccs1` (configuration not stated), 111%.
To `COc1cccc(C(=O)Nc2ccc(-c3nc4ccccc4[nH]3)cc2)c1` belongs 108%.
`CCOc1ccccc1NC(=O)CN1CCN(C(=O)c2ccco2)CC1` displayed an ATP content of 66.6%.
For `COc1cccc(NC(=O)Cn2c(C)c(C#N)c3ccccc32)c1`, the ATP content stood at 110%.
On to `Cc1ccc(C)c(-c2csc(Nc3ccc(C)c(C)c3)n2)c1`, for which the ATP content was determined as 93.6%.
As for `O=C(Nc1ccc(N2CCN(Cc3ccccc3)CC2)cc1)c1cccs1`, the figure is 86.8%; as for `CC(=O)c1sc(NC(=O)Nc2ccc(C)cc2C)nc1C`, 68.1%.
To `CCCCNCC(O)(c1ccc(Cl)cc1)c1ccc(Cl)cc1` belongs 103%; to `Cc1ccc(Cn2c(N3CCC(C(=O)NCc4cccs4)CC3)nc3ccccc32)cc1`, 106%.
As for `Cn1c(=O)n(C)c2cc(CNCCNc3ccnc4cc(Cl)ccc34)ccc21`, the figure is 132%; as for `COCCn1c(C)nc2ccccc2c1=O`, 130%.
`CC(NCc1ccccc1)c1cc(Cl)ccc1O` (configuration not stated) displayed an ATP content of 85.9%.
As to `CCOc1cc2c(cc1OCC)C(c1cc(Cl)ccc1O)NCC2` (configuration not stated), the ATP content is 91.6%.
As for `CCCCc1c(CCC)c(=N)c2ccccc2n1C`, the figure is 95.4%; as for `COc1ccc(-c2cc(=O)oc3c4c(ccc23)OCN(Cc2ccc(F)cc2)C4)cc1`, 130%.
To `CC(C)(C)c1ccc(C(=O)Nc2c3c(nn2-c2cccc(Cl)c2)CSC3)cc1` belongs 147%; to `Cc1cc(N(C)C)nc(Nc2ccc(NC(=O)Nc3ccccc3)cc2)n1`, 85.9%; to `CCOC(=O)c1cnc2ccc(OC)cc2c1NCc1ccccc1`, 69.3%.
`Cc1ccc(Cl)cc1N1CCN(CCCNC(=O)C2CCN(c3nc4ccccc4[nH]3)CC2)CC1` displayed an ATP content of 87.1%.
The compound `COc1ccc(-c2cc3c(nn2)-c2ccccc2C3=O)cc1` yielded an ATP content of 32.7%.
`O=C(Nc1ccc(CN2CCOCC2)cc1)c1ccc(-c2ccc(Br)cc2)o1`: the ATP content came to 89.4%.
